Experimental data taken from PubChem BioAssay (NCATS).
Results filed as inconclusive are left out. Active and inactive are the calls of the source. Calls come from the whole dose curve; as a rule, active = well fitted curve in the direction sought with a large enough effect; inconclusive = small, poorly fitted or top-dose-only effect, or another doubt; inactive = no such curve, though single readings can be large; an effect the other way counts as inactive or inconclusive.

Tests used:
[1] = SDT Cancer Cell Toxicity qHTS against the NCATS CANVASS Library (AID 1347365); conditions: outcome: dose series up to 46.1 µM; note: nearly all actives have a fitted effect of over 60% in size
How it was run: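 Cytotoxicity is measured from cellular ATP: compounds in an 11-point concentration series are pinned onto SDT cells, incubated 72 hr at 37C, then CellTiterGlo is added and luminescence read.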

[2] = KB-3-1 Cancer Cell Toxicity qHTS against the NCATS CANVASS Library (AID 1347366); note: series mostly up to about 46 µM; nearly all actives have a fitted effect of over 75% in size
How it was run: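 Luminescence from CellTiter-Glo (10 min, room temperature) measured KB-3-1 viability after 72 hr compound exposure at 37C. Cells were seeded at 500/well and tested in an 11-point series.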

[3] = qHTS for ATAD5 Agonist screened against the NCATS CANVASS Library (AID 1347367);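 note: luciferase reporter driven by ATAD5 which rises upon DNA damage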
How it was run: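 HEK293T-ATAD5 luc reporter; 2000 cells/well; 5hr settle; cpd 11-pt qHTS; 16hr 37C 5% CO2 dark; viability by CellTiter-Fluor (AFC fluorescence); then luciferase luminescence, 30min RT.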

[4] = G06 Cancer Cell Toxicity qHTS against the NCATS CANVASS Library (AID 1347368); note: series mostly up to about 46 µM; nearly all actives have a fitted effect of over 60% in size
How it was run: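 Cells were plated at 500 per well, then compounds were added over an 11-point range. After 72 hr at 37C, CellTiterGlo was added and luminescence measured as ATP content.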

[5] = MCF7 Cancer Cell Toxicity qHTS against the NCATS CANVASS Library (AID 1347369); conditions: outcome: dose series up to 46 µM
How it was run: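 Cells seeded at 500/well, then compound pinned. Plates incubated 72 hr at 37C, 5% CO2. CellTiterGlo added; luminescence read.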

[6] = qHTS for ATAD5 Antagonist screened against the NCATS CANVASS Library (AID 1347370);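 note: HEK293T cells carrying an ATAD5 luciferase reporter co-treated with 10 µM 5-fluorouridine; series mostly up to about 46 µM; nearly all actives have a fitted effect of over 65% in size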
How it was run: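 Compounds (11-point) co-dosed with 10 µM 5-FUrd for 16 h at 37 °C onto HEK293T-ATAD5 luciferase reporter cells. Viability measured by CellTiter-Fluor fluorescence, then ATAD5 reporter signal by luminescence.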

[7] = J3T Cancer Cell Toxicity qHTS against the NCATS CANVASS Library (AID 1347371); conditions: outcome: dose series up to 46.1 µM
How it was run: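 Luminescence from CellTiterGlo, reporting cellular ATP, serves as the viability measure after 72 hr compound treatment of J3T canine glioma cells seeded at 500 cells/well.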

[8] = molecular target: Nuclear receptor subfamily 1 group I member 3 (Homo sapiens) (UniProt Q14994); assay: qHTS for Constitutive Androstane Receptor (CAR) Antagonist screened against the NCATS CANVASS Library (AID 1347372);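 note: cells stimulated with 50 nM CITCO agonist so inhibition reflects antagonism; luciferase from CYP2B6 promoter reporter driven by hCAR in HepG2 cells; series mostly up to about 46 µM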
Nuclear receptor subfamily 1 group I member 3 (Homo sapiens), sequence (Q14994 whole entry, looked up): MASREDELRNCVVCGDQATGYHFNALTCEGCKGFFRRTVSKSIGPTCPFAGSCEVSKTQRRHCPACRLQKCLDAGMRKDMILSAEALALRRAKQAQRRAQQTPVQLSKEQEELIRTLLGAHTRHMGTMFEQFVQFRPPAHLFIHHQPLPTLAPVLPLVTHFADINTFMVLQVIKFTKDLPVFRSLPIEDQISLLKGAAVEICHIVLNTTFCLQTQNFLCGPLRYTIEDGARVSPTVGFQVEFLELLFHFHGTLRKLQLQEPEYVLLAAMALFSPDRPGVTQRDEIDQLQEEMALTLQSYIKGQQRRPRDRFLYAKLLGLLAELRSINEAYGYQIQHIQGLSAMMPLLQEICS
How it was run: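 Luminescence readout (ONE-Glo, 30 min RT) of CYP2B6-2.2kb reporter in HepG2-hCAR cells after 24hr, 37C treatment with compound against 50 nM CITCO; CellTiter-Fluor viability read beforehand.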

[9] = molecular target: Nuclear receptor subfamily 1 group I member 3 (Homo sapiens) (UniProt Q14994); assay: qHTS for Constitutive Androstane Receptor (CAR) Agonist screened against the NCATS CANVASS Library (AID 1347373);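 note: every well also contained 1.5 µM PK11195 alongside the test compound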
How it was run: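 Cells were plated and allowed to attach for 4hr, then dosed with compound in an 11-point series alongside 1.5uM PK11195. After 24hr at 37C, viability was measured fluorometrically and CAR-driven CYP2B6 reporter luminescence was recorded.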

[10] = qHTS for Hypoxia signaling pathway (HIF-1) antagonists against the NCATS CANVASS Library (AID 1347374);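 note: HRE-bla ME-180 cells stimulated with cobalt chloride to stabilize HIF-1alpha; series mostly up to about 38 µM; nearly all actives have a fitted effect of over 60% in size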
How it was run: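 Antagonism scored as loss of CoCl2-driven (60 uM stock added) HRE beta-lactamase signal, read by CCF4 FRET at 460/530 nm. Compounds were tested in an 11-point series on ME-180 reporter cells for 17 hrs at 37C, with parallel CellTiter-Glo cytotoxicity.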

Measured: outcome

C/C=C/C=C/C(CC(=O)O)Nc1ccc(C=O)cc1 (stereo not drawn)
inactive: all assays above

CC1=C2C(=O)O[C@@H](c3ccoc3)[C@]2(C)CCC1
not listed: [9] | [10]
inactive: all other assays above
